# Reference: PubChem BioAssay (NCATS)
# “And” between values parts separate entries of the source, which are not always exact repeats. Identical values can stand only once. Inconclusive results are not listed. The source made the active and inactive calls. Unless noted, the call rests on the fitted dose curve.
# Columns and labels:
# [1] = target: Bile acid receptor (Homo sapiens) (UniProt Q96RI1); test: qHTS assay for small molecule agonists of farnesoid X receptor signaling (AID 588527); conditions: HEK293T FXR-UAS-bla, beta-lactamase ratio, 16 h; activation: stronger effect = higher value;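 further: series mostly up to about 77 µM; 0% = vehicle basal and 100% = reference agonist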
# How it was run: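 FXR-UAS-bla HEK293T, 10% dialyzed FBS; cpds up to 92 uM titration, 16 h 37 C; CCF4 dye 2 h RT; fluorescence. Normalized to chenodeoxycholic acid 100 uM (100%) and DMSO (0%); Hill fit gives EC50, efficacy.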
# [2] = target: Glucocorticoid receptor (Homo sapiens) (UniProt P04150); test: qHTS assay for small molecule antagonists of glucocorticoid receptor signaling (AID 588533; active means well fitted inhibition curve with a large enough effect in the signal ratio, with a control signal flat, not every such curve was filed as active; the % refers to the signal ratio; further: on the % scale 0 is the no-effect control and ±100 the full control effect)
# How it was run: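 Antagonist-mode qHTS: compound titrations added to GRE-bla HeLa cells, then dexamethasone 2 nM final; 18 h, 37 C. CCF4 FRET fluorescence normalized to dexamethasone and DMSO; IC50 from Hill fit.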
# [3] = target: Peroxisome proliferator-activated receptor delta (Homo sapiens) (UniProt Q03181); test: qHTS assay for small molecule agonists of peroxisome proliferator-activated receptor delta signaling (AID 588534);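 further: 0% = DMSO basal wells and 100% = positive control agonist at 10 µM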
# How it was run: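 Agonist-mode qHTS; reporter cells, 5 hrs 37 C pre-incubation; compound titration, 18 hrs 37 C; CCF4 dye, 2 hrs RT; fluorescence read. EC50/efficacy via Hill fit.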
# [4] = qHTS assay for small molecule antagonists of peroxisome proliferator-activated receptor delta signaling (AID 588535); conditions: HEK293T PPARd-UAS-bla, beta-lactamase FRET ratio, 18 h; 460 nm channel;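 further: cells co-treated with a PPAR-delta agonist as stimulator during compound exposure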
# How it was run: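 Fluorescence from CCF4-loaded GeneBLAzer PPAR-delta-UAS-bla HEK293T cells (2 hrs RT loading) quantified reporter inhibition after an 18 hr, 37 C compound exposure across a titration.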
# [5] = target: Vitamin D3 receptor (Homo sapiens) (UniProt P11473); test: qHTS assay for small molecule antagonists of vitamin D receptor signaling (AID 588541);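 further: receptor activated by calcitriol during compound treatment; series mostly up to about 77 µM; on the % scale 0 is the no-effect control and ±100 the full control effect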
# How it was run: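 VDR-UAS-bla HEK293T cells in 2% charcoal-stripped FBS were stimulated with 1-alpha,25-dihydroxyvitamin D3 (3 nM final) plus compound for 16 h at 37 C. The beta-lactamase CCF4 readout was normalized to 50 nM agonist and DMSO, and Hill fits gave IC50.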
# [6] = target: Vitamin D3 receptor (Homo sapiens) (UniProt P11473); test: qHTS assay for small molecule agonists of vitamin D receptor signaling (AID 588543);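 further: 0% = DMSO basal and 100% = reference agonist control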
# How it was run: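 β-lactamase reporter, VDR-UAS-bla HEK293T, agonist mode. Cells plated 5 h at 37 °C, compound titration 16 h at 37 °C, CCF4 dye 2 h RT, ratio 460/530 nm. Hill fit → EC50, efficacy vs 50 nM 1α,25-(OH)2D3.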
# [7] = target: Thyroid hormone receptor beta (Homo sapiens) (UniProt P10828); test: qHTS assay for small molecule antagonists of thyroid hormone receptor beta signaling (AID 588547; active means well fitted inhibition curve with a large enough effect in the signal ratio, with a control signal flat, not every such curve was filed as active; the % refers to the signal ratio;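 further: cells stimulated with 0.4 nM T3 agonist during compound exposure; series mostly up to about 77 µM; on the % scale 0 is the no-effect control and ±100 the full control effect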); conditions: TR-UAS-bla HEK293, beta-lactamase ratio, antagonist mode, 18 h
# How it was run: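 TR-UAS-bla GripTite HEK293 cells in 2% charcoal/dextran FBS medium; compounds 0.59 nM to 92 uM with T3 at 0.4nM final, 18 h at 37 C. Beta-lactamase read by CCF4 fluorescence (460/530 nm); Hill fits gave IC50 and efficacy.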
# [8] = qHTS assay for small molecule activators of the p53 signaling pathway (AID 651743; active means well fitted activation curve with a large enough effect in the signal ratio, not every such curve was filed as active; the % refers to the signal ratio; further: series mostly up to about 92 µM; % of control where 0% means no effect); conditions: HCT-116 p53RE-bla, beta-lactamase FRET ratio, 16 h; activation: stronger effect = higher value
# How it was run: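 Following 16 hours of compound exposure at 37 C, HCT-116 cells bearing the p53RE-bla reporter were loaded with LiveBLAzer B/G FRET substrate for 2 hours at room temperature and fluorescence intensity was recorded.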
# [9] = qHTS assay for environmental chemicals that activate the Aryl hydrocarbon Receptor (AhR) signaling pathway (AID 651777; active means well fitted curve in the direction sought with a large enough effect; an effect the other way counts as inactive or inconclusive; further: % of control where 0% means no effect; nearly all actives have a fitted effect of over 15% in size); conditions: 1A2-DRE human hepatoma cells, luciferase, 24 h; activation: stronger effect = higher value
# How it was run: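 Luminescence (One-Glo, 30 min, room temperature) reports AhR-driven luciferase in stably transfected human hepatoma cells bearing DRE and CYP1A2 promoter. Cells (1,200/well) were treated with compound for 24 hr at 37 C in qHTS format.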
# [10] = target: Peroxisome proliferator-activated receptor alpha (Homo sapiens) (UniProt Q07869); test: qHTS assay for small molecule agonists of the peroxisome proliferator-activated receptor alpha (PPARalpha) signaling pathway (AID 651778; active means well fitted curve in the direction sought with a large enough effect; an effect the other way counts as inactive or inconclusive; further: % of control where 0% means no effect); conditions: PathHunter PPARalpha complementation, chemiluminescence, 6 h; max response: stronger effect = higher value
# How it was run: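 Enzyme-fragment complementation assay in which ligand-bound PPARalpha translocates and forms an active enzyme that generates chemiluminescence. Cells were plated overnight, exposed to compound for 6 hr at 37 C, and then given detection reagent for 60 min at room temperature.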
# [11] = qHTS assay for small molecule agonists of the antioxidant response element (ARE) signaling pathway measured by Nrf2-dependant transcriptional activity (AID 720636; active means well fitted curve in the direction sought with a large enough effect in the repeat runs; an effect the other way counts as inactive or inconclusive; further: % of control where 0% means no effect)
# How it was run: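 Nrf2-dependent transcription read as ONE-Glo luciferase signal from ARE-luc HepG2 reporter cells after 16 hr compound treatment at 37 C, 5% CO2, in assay medium with 1% dialyzed FBS.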
# [12] = qHTS assay for small molecule agonists of the antioxidant response element (ARE) signaling pathway measured by Nrf2-dependant transcriptional activity - cell viability counter screen (AID 720653; active means well fitted curve in the direction sought with a large enough effect in the repeat runs; an effect the other way counts as inactive or inconclusive; further: on the % scale 0 is the no-effect control and ±100 the full control effect); conditions: ARE-bla HepG2 viability, CellTiter-Glo ATP luminescence, 16 h; max response: stronger effect = lower value
# How it was run: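 ARE-bla HepG2 cells treated with compounds for 16 h at 37C; this counter screen measures viability as intracellular ATP by CellTiter-Glo luminescence after 30 min at room temperature.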
# [13] = qHTS assay for cell viability of the p53RE-bla HCT-116 cell line (AID 743292; active means well fitted curve in the direction sought with a large enough effect; an effect the other way counts as inactive or inconclusive; further: nearly all actives have a fitted effect of over 55% in size; further: potency means the concentration at half of the fitted maximal effect)
# How it was run: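 ATP-based luminescent viability (CellTiter-Glo, 30 min RT) after 16 h compound treatment at 37 C of p53RE-bla HCT-116 cells, seeded at 4,000 cells/well and rested 5 h before dosing.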
# [14] = qHTS assay for small molecule agonists of retinoid X receptor alpha signaling (AID 588544); conditions: HEK293T RXRa-UAS-bla, beta-lactamase reporter, 18 h; 530 nm emission;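 on activation: 0% = DMSO basal wells and 100% = reference agonist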
# [15] = target: Retinoic acid receptor RXR-alpha (Homo sapiens) (UniProt P19793); test: as above
# [16] = target: Thyroid hormone receptor beta (Homo sapiens) (UniProt P10828); test: qHTS assay for small molecule agonists of thyroid hormone receptor beta signaling (AID 588545)
# How it was run: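 HEK 293 TR-UAS-bla; agonist mode; 18 hrs, 37 C; CCF4, ex 405/em 460 and 530 nm; norm. T3 10 nM = 100%, DMSO = 0%; Hill fit → EC50, efficacy.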
# [17] = qHTS assay for small molecule antagonists of retinoid X receptor alpha signaling (AID 588546; active means well fitted inhibition curve with a large enough effect in the signal ratio, with a control signal flat, not every such curve was filed as active; the % refers to the signal ratio); conditions: HEK293T RXRa-UAS-bla, beta-lactamase ratio, antagonist mode; measured here: W530 green channel, cytotoxicity proxy
# How it was run: (§1)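 Beta-lactamase reporter inhibition, read as CCF4 fluorescence ratio (ex 405, em 460/530 nm) after 2 h at RT. HEK293T UAS-bla cells, 2500/well, were stimulated with 9-cis-RA at 500 or 100 nM final alongside test compound for 18 h at 37 C.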
# [18] = target: Retinoic acid receptor RXR-alpha (Homo sapiens) (UniProt P19793); test: as above; conditions: HEK293T RXRa-UAS-bla, beta-lactamase ratio, antagonist mode
# How it was run: as §1
# [19] = qHTS assay for cell viability of HEK293 cells (AID 743288; active means well fitted curve in the direction sought with a large enough effect; an effect the other way counts as inactive or inconclusive; further: on the % scale 0 is the no-effect control and ±100 the full control effect; nearly all actives have a fitted effect of over 50% in size); conditions: ATP luminescence (CellTiter-Glo), 18 h; max response: stronger effect = lower value
# How it was run: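 ATP luminescence (CellTiter-Glo) reports metabolically competent cell number after parental HEK293 cells, 2,000/well, were treated with DMSO-dissolved compounds for 18 h at 37 C; reagent incubation 30 min, room temperature.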
# [20] = target: Nuclear receptor subfamily 1 group I member 2 (Rattus norvegicus) (UniProt Q9R1A7); test: qHTS assay for small molecule activators of the rat pregnane X receptor (rPXR) signaling pathway (AID 651751; call rule not given here; further: 0% is about no effect); conditions: rPXR reporter cells, luciferase (One-Glo), 24 h
# Chain of Nuclear receptor subfamily 1 group I member 2 (Rattus norvegicus) (Q9R1A7 whole entry, looked up): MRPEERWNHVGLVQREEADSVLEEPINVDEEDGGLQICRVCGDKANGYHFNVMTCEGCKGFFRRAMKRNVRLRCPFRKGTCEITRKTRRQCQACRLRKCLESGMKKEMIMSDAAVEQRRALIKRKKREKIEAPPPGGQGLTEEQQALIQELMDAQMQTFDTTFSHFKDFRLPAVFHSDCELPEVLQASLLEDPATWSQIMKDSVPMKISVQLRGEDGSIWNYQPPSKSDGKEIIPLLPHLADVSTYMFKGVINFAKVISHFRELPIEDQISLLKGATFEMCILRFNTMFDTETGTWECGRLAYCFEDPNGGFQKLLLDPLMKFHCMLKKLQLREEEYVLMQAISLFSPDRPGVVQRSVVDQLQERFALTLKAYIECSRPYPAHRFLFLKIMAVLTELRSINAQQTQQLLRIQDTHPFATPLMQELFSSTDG
# Chain of Peroxisome proliferator-activated receptor delta (Homo sapiens) (Q03181 whole entry, looked up): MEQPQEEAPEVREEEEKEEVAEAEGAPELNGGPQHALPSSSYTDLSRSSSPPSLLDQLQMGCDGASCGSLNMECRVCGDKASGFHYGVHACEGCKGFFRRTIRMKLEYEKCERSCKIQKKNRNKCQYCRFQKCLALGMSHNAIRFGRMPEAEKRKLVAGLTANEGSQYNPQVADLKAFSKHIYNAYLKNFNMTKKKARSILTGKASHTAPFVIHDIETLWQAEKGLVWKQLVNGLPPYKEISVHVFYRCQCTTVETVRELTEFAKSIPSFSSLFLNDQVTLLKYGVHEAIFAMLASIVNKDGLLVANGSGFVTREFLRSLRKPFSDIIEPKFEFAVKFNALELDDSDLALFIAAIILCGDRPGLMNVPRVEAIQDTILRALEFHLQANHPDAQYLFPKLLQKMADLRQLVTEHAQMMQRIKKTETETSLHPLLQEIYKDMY
# Chain of Bile acid receptor (Homo sapiens) (Q96RI1 whole entry, looked up): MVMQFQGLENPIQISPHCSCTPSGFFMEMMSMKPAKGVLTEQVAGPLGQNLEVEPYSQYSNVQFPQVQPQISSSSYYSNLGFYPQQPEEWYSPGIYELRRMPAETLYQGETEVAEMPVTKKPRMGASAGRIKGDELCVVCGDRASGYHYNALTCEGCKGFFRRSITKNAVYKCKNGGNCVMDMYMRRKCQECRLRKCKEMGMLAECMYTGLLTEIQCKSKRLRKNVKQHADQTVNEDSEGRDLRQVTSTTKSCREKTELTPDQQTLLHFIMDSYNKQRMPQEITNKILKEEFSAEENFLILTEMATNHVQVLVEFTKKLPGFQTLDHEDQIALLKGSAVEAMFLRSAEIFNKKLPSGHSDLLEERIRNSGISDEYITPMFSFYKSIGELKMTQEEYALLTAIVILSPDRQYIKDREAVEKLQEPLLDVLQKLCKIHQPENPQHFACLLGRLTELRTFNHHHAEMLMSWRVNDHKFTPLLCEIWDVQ
# Chain of Thyroid hormone receptor beta (Homo sapiens) (P10828 whole entry, looked up): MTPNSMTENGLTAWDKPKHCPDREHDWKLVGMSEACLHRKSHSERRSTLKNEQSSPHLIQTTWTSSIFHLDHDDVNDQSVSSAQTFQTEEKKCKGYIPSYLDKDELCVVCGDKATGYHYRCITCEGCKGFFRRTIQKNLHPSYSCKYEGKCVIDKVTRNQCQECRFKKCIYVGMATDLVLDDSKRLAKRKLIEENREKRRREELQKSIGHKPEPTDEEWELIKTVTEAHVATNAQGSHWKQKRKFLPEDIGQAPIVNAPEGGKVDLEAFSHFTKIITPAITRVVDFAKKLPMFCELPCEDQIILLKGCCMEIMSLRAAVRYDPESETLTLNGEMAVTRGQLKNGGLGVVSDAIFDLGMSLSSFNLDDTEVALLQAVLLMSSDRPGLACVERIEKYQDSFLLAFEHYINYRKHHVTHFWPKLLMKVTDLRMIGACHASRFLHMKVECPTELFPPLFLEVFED
# Chain of Retinoic acid receptor RXR-alpha (Homo sapiens) (P19793 whole entry, looked up): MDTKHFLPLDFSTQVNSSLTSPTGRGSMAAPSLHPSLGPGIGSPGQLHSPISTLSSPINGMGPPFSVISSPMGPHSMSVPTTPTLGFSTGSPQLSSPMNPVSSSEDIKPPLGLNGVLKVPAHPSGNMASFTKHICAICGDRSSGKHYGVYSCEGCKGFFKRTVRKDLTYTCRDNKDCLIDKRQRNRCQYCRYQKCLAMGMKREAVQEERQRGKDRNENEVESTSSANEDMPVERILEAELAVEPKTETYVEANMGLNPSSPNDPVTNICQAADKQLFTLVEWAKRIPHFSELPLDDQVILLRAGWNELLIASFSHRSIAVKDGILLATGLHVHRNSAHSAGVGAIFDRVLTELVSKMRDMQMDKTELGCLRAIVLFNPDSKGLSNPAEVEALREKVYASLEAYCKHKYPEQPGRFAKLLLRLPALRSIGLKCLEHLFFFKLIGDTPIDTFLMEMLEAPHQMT
# Chain of Glucocorticoid receptor (Homo sapiens) (P04150 whole entry, looked up): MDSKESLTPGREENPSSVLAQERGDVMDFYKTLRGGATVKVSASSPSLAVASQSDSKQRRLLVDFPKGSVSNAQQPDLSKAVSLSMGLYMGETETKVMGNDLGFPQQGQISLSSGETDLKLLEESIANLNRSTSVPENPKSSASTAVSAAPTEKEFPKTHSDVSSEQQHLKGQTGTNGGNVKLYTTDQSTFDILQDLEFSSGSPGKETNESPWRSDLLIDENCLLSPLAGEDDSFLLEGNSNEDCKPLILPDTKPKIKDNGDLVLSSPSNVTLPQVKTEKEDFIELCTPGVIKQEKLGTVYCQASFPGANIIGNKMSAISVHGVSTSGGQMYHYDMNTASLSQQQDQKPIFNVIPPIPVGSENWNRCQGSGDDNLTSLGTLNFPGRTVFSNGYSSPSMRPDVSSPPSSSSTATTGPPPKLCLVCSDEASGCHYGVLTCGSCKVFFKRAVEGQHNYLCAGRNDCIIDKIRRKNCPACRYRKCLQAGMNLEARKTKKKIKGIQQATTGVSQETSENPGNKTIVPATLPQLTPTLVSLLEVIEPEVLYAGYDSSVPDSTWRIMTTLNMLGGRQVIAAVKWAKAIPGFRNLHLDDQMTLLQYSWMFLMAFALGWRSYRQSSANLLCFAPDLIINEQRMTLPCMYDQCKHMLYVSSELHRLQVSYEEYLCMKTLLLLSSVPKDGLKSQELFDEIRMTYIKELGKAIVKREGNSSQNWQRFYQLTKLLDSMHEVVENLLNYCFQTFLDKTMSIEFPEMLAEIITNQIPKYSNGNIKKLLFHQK
# Chain of Peroxisome proliferator-activated receptor alpha (Homo sapiens) (Q07869 whole entry, looked up, the tested form may be a part): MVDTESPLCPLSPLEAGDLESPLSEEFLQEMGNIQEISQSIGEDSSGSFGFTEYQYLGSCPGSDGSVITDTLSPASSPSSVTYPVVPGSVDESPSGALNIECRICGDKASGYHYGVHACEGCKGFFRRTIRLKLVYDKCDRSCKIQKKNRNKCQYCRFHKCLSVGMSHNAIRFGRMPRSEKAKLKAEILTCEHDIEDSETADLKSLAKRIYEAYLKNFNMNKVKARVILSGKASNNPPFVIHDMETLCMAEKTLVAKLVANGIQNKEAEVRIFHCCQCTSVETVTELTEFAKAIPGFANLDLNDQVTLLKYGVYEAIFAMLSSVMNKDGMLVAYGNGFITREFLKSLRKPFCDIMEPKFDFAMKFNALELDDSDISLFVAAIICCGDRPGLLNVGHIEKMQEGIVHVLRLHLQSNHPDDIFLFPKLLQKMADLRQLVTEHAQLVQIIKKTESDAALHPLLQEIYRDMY
# Chain of Vitamin D3 receptor (Homo sapiens) (P11473 whole entry, looked up): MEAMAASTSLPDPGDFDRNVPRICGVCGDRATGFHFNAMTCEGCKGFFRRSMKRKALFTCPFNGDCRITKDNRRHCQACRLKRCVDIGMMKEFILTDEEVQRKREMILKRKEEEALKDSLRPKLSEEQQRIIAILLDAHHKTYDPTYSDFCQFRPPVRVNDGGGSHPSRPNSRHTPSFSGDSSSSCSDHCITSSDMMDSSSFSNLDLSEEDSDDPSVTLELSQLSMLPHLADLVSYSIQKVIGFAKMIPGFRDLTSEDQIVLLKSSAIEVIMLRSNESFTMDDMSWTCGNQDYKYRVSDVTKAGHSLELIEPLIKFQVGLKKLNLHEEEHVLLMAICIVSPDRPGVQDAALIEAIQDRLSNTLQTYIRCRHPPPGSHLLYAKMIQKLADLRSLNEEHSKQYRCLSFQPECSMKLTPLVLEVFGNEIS
SMILES,activation [1],Potency [2],outcome [3],max response [4],Potency [5],outcome [6],activity change % (negative = inhibition) [7],activation [8],activation [9],max response [10],Potency [11],max response [12],Potency [13],max response [14],Potency [15],Potency [16],max response [17],max response [18],max response [19],max response [20]
CNC(=O)Oc1cc(C)c(SC)c(C)c1,5.14% (inactive),inactive,inactive,12.6%,inactive,inactive,-16.8% (inactive),-3.45% (inactive),0.0661% (inactive),0.9% (inactive),inactive,-13.2% (inactive),inactive,,,,,,,
CCC[CH2][Sn](=[O])[CH2]CCC,-6.54% (inactive),inactive,inactive,0.661%,inactive,inactive,-7.82% (inactive),2.27% (inactive),3.37% (inactive),,inactive,5.71% (inactive),inactive,-5.73%,inactive,inactive,-4.07%,-4.87% (inactive),-6.83% (inactive),4.58% (inactive)
C=C(C)C(=O)OCC(CC)CCCC (stereo not drawn),,inactive,,,inactive,,10.1% (inactive),-3.24% (inactive),1.05% (inactive),5.11% (inactive),inactive,-12.5% (inactive),inactive,-20.3%,inactive,inactive,-12.9%,-2.17% (inactive),2.46% (inactive),-1.07% (inactive)
CC1(C)[C@H](C=C(Cl)Cl)[C@H]1C(=O)O[C@H](C#N)c1ccc(F)c(Oc2ccccc2)c1,,inactive,inactive,27%,inactive,,-23.6% (inactive),-1.98% (inactive) and 0.257% (inactive),1.36% (inactive) and 3.44% (inactive),-0.256% (inactive) and -0.375% (inactive),inactive,-5.83% (inactive) and -7.88% (inactive),inactive,,,inactive,-5.65%,-6.52% (inactive),-3.74% (inactive) and -16.6% (inactive),
ClC1=C(Cl)[C@@]2(Cl)[C@H]3C[C@@H](Cl)[C@H](Cl)[C@H]3[C@@]1(Cl)C2(Cl)Cl,-1.23% (inactive),,,,inactive,inactive,,,,,,-24.7% (inactive),50.1 µM (active),,,,,,,
ClC1=C(Cl)C2(Cl)C3C4OC4C(Cl)C3C1(Cl)C2(Cl)Cl (stereo not drawn),,inactive,inactive,-5.72%,inactive,,,-0.997% (inactive),-0.371% (inactive),,inactive,0.273% (inactive),inactive,2.4%,inactive,inactive,-11.3%,-6.75% (inactive),-17.2% (inactive),
Cc1cc(Cl)ccc1O[C@H](C)C(=O)O,,,inactive,,,,17.7% (inactive),-0.679% (inactive),-2.24% (inactive),-1.51% (inactive),inactive,7.37% (inactive),inactive,-13.3%,inactive,inactive,-16.8%,-2.52% (inactive),0.74% (inactive),-1.45% (inactive)
